Results taken from PubChem BioAssay.
Active and inactive are the calls of the source.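 How the source made its calls: active means visually confirmed hit in the image check and inhibition above 20%; inconclusive means visually confirmed hit but inhibition not above 20%; inactive means no visual hit in the image check.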

Assay: inhibitors of E-selectin induction by TNFa, primary screen, imaging, HUVEC, immunofluorescence, MLSMR starter and 10KST1 sets (AID 487);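 on inhibition: signal is fraction of cell area covered by stained E-selectin grains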;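 on nuclei count: 100% = median nuclei count of all wells on the same plate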
Conditions: HUVEC TNFalpha-induced E-selectin immunofluorescence imaging, at 2 µM; inhibition: stronger effect = higher value; nuclei count: measured here: cell number, toxicity

Compound | nuclei count [%] | inhibition
CCOC(=O)C1CCCN(C(=O)c2cc3c(=O)n4cccc(C)c4nc3n2C)C1 (stereo not given) | 66.5 | 75.9% (active)
COc1ccc(OC)c(S(=O)(=O)N2CCC(C(=O)NCc3ccccc3OC)CC2)c1 | 133 | -74.6% (inactive)
CCOC(=O)N1CCN(C(=O)CSc2nnc(-c3cc(OC)cc(OC)c3)o2)CC1 | 99.6 | -54.1% (inactive)
CCCC(=O)Nc1cnc(NC(=O)c2cccc(F)c2)cc1C | 103 | 46% (inactive)
COc1ccc2cc(C#N)c(SCC(=O)N3CCCC3)nc2c1 | 150 | -68.2% (inactive)
c1ccc(CC2CCN(C(c3cccs3)c3nnnn3C3CCCC3)CC2)cc1 (stereo not given) | 99.9 | -31.1% (inactive)
COc1ccc(-n2c(=O)c3c4c(sc3n3c(C)nnc23)CCCC4)cc1 | 116 | -7.4% (inactive)
CN(C)S(=O)(=O)NC(c1ccccc1)c1ccccc1 | 99.9 | 14.6% (inactive)
COc1ccc(C2=NOC(C(=O)NC3CCCCC3)C2)cc1OC (stereo not given) | 96.1 | -84.9% (inactive)
CCCCCC1CC(CC(=O)O)C(=O)O1 (stereo not given) | 126 | -70.3% (inactive)
CC(c1ccccc1)n1cnc2ccccc21 (stereo not given) | 148 | -48% (inactive)
COc1ccc(OC)c(C2C(C(=O)Nc3ccc(F)cc3)=C(C)Nc3nc(CCCO)nn32)c1 (stereo not given) | 109 | -44% (inactive)
Cn1c(=O)c2c(nc(Br)n2CCSc2nnnn2-c2ccccc2)n(C)c1=O | 74.1 | -7.6% (inactive)
O=C(Nc1ccc(S(=O)(=O)Nc2ccc(Cl)cc2)cc1)C1CCCO1 (stereo not given) | 101 | 7.3% (inactive)
Fc1ccccc1Cn1nnc2c(-n3ccnc3)ncnc21 | 106 | -55.2% (inactive)
O=C(c1ccc(Br)o1)N1CCN(c2ccc3nnc(-c4ccccc4)n3n2)CC1 | 120 | -91.9% (inactive)
CC1Cc2nc(SCC(=O)Nc3nccs3)n(C)c(=O)c2S1 (stereo not given) | 111 | -23.5% (inactive)
CCOc1cc(-c2nc(-c3ccc(C)nc3OCC)no2)cc(OCC)c1OCC | 117 | -56.3% (inactive)
CCn1c(C(C#N)/C(=N\S(=O)(=O)c2cccs2)c2ccccc2)nc2ccccc21 (stereo not given) | 119 | -188% (inactive)
O=C(c1cnn2c1NC(c1ccco1)CC2C(F)(F)F)N1CCN(c2cccc(Cl)c2)CC1 (stereo not given) | 126 | -38.6% (inactive)

Compound | nuclei count [%] | inhibition
Oc1ccc(Cl)cc1-c1cc(-c2ccccc2)n[nH]1 | 80.2 | -6.5% (inactive)
Cc1cccc(-c2cc3nc4c(c(N5CCOCC5)n3n2)CCCC4)c1 | 101 | -74.2% (inactive)
CCc1nnc(NC(=O)c2cc3ccccc3oc2=O)s1 | 96.3 | -67.3% (inactive)
O=C(CCS(=O)(=O)c1cccc2nonc12)Nc1cccc2c1CCCC2 | 114 | -14% (inactive)
Cc1nn(-c2ccc(F)cc2)c2c1cc(C#N)c1nc3ccccc3n12 | 102 | 2.3% (inactive)
Oc1c(C(c2ccccc2)N2CCc3ccccc3C2)sc2ncnn12 (stereo not given) | 117 | -25.4% (inactive)
O=C1CN(C(=O)COC(=O)c2ccccc2NC(=O)c2ccco2)c2ccccc2N1 | 123 | -31% (inactive)
COc1cccc(-c2noc(C3CCCN(C(=O)Cc4ccccc4)C3)n2)c1 (stereo not given) | 115 | 18.4% (inactive)
CCCCCn1c(CN2CCN(C)CC2)nc2c1c(=O)n(C)c(=O)n2C | 93.2 | 0.3% (inactive)
CC(C)OC(=O)c1cccc(C(=O)O)n1 | 110 | -285% (inactive)
CC1CCCCN1CCNS(=O)(=O)c1ccc2c(c1)oc(=O)n2C (stereo not given) | 88.9 | 18.9% (inactive)
CCCc1nnc2n1N=C(c1ccc(-c3cc(Cl)ccc3Cl)o1)CS2 | 89 | 17.1% (inactive)
COc1cccc(CNc2nc3nc(C)c(Cl)c(C)n3n2)c1 | 83.7 | 50.1% (inactive)
COc1ccc(CNc2nc(NCc3ccc(OC)cc3)n(S(C)(=O)=O)n2)cc1 | 95.3 | 47% (inactive)
COc1cccc(NC(=O)N(Cc2ccco2)C(C)c2cccs2)c1 (stereo not given) | 114 | -52.3% (inactive)
Cc1nnc(SCC(=O)NCc2ccccc2)s1 | 120 | 10.5% (inactive)
O=C(c1ccco1)N1CCN(CC2CC3C=CC2C3)CC1 (stereo not given) | 106 | -30.7% (inactive)
CCOC(=O)CSc1nnc2n1C(C)(C)Cc1ccccc1-2 | 117 | -102% (inactive)
CCN(CC)CCN1C(=O)C(=O)/C(=C(/O)c2c(C)[nH]c(C(=O)OC)c2C)C1c1ccccc1OC (stereo not given) | 101 | -11.7% (inactive)
CCOC(=O)C(C)(C)Sc1nc2c(cnn2-c2ccc(C)cc2)c(=O)[nH]1 | 106 | -44.8% (inactive)
